Compounds with a hit are over-represented: about 1.1% of the library has one in this group of screens.
Six1-Eya2 blk: inhibitors of human Six1/Eya2 interaction; actives 0.56% (n = 360,000); activity change, % (no concentration beside the values); AlphaScreen GST-Six1/His-Eya2 binding, biochemical; stronger effect = lower value; Q15475+O00167; further: on the % scale 0 is the no-effect control and ±100 the full control effect
Target sequence (O00167 whole entry, looked up): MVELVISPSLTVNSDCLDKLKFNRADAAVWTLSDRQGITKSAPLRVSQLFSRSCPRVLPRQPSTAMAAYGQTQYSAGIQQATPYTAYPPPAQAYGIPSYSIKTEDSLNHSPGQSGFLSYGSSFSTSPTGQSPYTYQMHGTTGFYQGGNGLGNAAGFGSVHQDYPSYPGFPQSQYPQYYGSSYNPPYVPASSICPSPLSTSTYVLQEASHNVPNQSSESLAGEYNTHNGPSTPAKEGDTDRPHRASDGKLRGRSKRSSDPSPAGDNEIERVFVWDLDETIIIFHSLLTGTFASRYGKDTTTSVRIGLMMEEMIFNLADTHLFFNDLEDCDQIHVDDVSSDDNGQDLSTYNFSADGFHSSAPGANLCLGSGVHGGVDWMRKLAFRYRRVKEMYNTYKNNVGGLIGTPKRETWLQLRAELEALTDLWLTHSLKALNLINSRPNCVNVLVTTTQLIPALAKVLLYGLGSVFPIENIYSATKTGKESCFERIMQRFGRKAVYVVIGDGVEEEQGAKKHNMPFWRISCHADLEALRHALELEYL
Target sequence (Q15475 whole entry, looked up): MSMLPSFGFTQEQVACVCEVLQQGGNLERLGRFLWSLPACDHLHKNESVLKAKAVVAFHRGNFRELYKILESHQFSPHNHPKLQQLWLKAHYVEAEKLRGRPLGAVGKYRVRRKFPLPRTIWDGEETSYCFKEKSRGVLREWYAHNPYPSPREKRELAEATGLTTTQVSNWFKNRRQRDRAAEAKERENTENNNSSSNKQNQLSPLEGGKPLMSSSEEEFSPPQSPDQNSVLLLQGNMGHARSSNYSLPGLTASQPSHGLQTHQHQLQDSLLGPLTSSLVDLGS
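AlphaScreen with GST-Six1 and His-Eya2 (5X mix: 250 nM and 500 nM), glutathione donor and nickel acceptor beads; buffer 50 mM Tris pH 8.0, 300 mM NaCl, 1 mM TCEP; 1 h at 37 C in the dark.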
Mito fusion yeast: blocks mitochondrial division or promotes mitochondrial fusion; S. cerevisiae fusion-defective mutant growth rescue, CellTiterGlo 48 h; Potency, µM (doses to about 46.1 µM), for inactives: at the highest dose growth rescue (activation), hits mostly activators; actives 0.23% (n = 320,000); AID 485298; active means well fitted activation curve with a large enough effect; inconclusive means small, poorly fitted or top-dose-only effect; inactive means no such curve, though single readings can be large or run the other way; further: potency means the concentration at half of the fitted maximal effect; % of control where 0% means no effect; nearly all actives have a fitted effect of over 45% in size
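S. cerevisiae fusion-defective temperature-sensitive mutants (e.g. fzo1-1, mgm1-5) grown 48 h at 37C in YPEG (ethanol/glycerol non-fermentable) medium with 23 nl compound per well; growth rescue read as CellTiterGlo luminescence.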
CtBP-E1A blk: inhibitors of CtBP/E1A interaction; AlphaScreen GST-E1A/His-CtBP binding, 1536-well; stronger effect = lower value; actives 0.49% (n = 340,000); activity change, % (test concentration not listed); further: on the % scale 0 is the no-effect control and ±100 the full control effect
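GST-E1A and His-tagged CtBP (125 nM each as 5X stock) were preincubated with pin-transferred compound for 2 h at 37 °C in the dark, then glutathione donor and nickel acceptor beads were added for 1 h before AlphaScreen reading.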
MBNL1-CUG inh: inhibitors of human MBNL1 binding to CUG repeat RNA; Q9NR56; TR-FRET MBNL1-His/biotin-(CUG)12 binding, 665/545 ratio; Potency, µM (titrated, usually from 57.5 µM), inactives show at the top dose activity change, negative = inhibition, usual class: inhibitors; actives 0.036% (n = 280,000); AID 2675; active means well fitted inhibition curve with a large enough effect in the signal ratio, with a control signal flat, not every such curve was filed as active; inconclusive means small, poorly fitted or top-dose-only effect, or effect the other way, or a change in a side signal; inactive means no such curve, though single readings can be large or run the other way; the % refers to the signal ratio; further: potency means the concentration at half of the fitted maximal effect; on the % scale 0 is the no-effect control and ±100 the full control effect
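Inhibition of protein-RNA binding appears as loss of TR-FRET between terbium anti-His antibody on MBNL1-His and streptavidin-XL665 on biotin-(CUG)12. Activity is normalized to buffer-only and uninhibited-complex controls.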
uPA generation: blocks generation of uPA at the cell surface | cell surface uPA generation assay, qHTS | Potency, µM (titrated, usually from 38.3 µM), inactives show top-dose activity change, negative = inhibition, actives largely listed as inhibitors | actives 0.31% (n = 330,000) | AID 540303; active means well fitted inhibition curve with a large enough effect; inconclusive means small, poorly fitted or top-dose-only effect; inactive means no such curve, though single readings can be large or run the other way; tested in mouse RAW 264.7 cells; further: potency means the concentration at half of the fitted maximal effect; on the % scale 0 is the no-effect control and ±100 the full control effect; nearly all actives have a fitted effect of over 55% in size
Starred values were filed as active, the others as inactive; ? = inconclusive; / = no result shown; [ ] = another dose, or the depositor's remark. Unless noted, no stated cut-off is given here; in the data, active means activity change below about -65%; inconclusive means mostly about -30% to -63%; inactive means weaker than that.

SMILES	Six1-Eya2 blk	Mito fusion yeast	CtBP-E1A blk	MBNL1-CUG inh	uPA generation
C(=C\c1ccccc1)/C=N/Nc1nc2ccccc2[nH]1	-1	18%	3	3%	4µM*
CC(C)N(CCC(=O)c1ccc2ccccc2c1)Cc1ccccc1	8	-34%	-13	/	3.2µM*
O=[N+]([O-])c1cccc(CNc2ccc3c(c2)CCC3)c1	?	14µM*	?	-2%[11.5 µM]	0%
CCOc1ccc(NC(=S)NCc2ccc3[nH]c(C)cc3c2)cc1	-68*	-11%	/	-24%	8%
COc1cc(NC(=O)c2cccs2)c(OC)cc1NC(=O)CCC(=O)Nc1cccc2ncccc12	-82*	-2%	-87*	-2%	25%
Cc1n[nH]c(=S)n(/N=C/c2cccs2)c1=O	?	2%	-72*	/	2%
Cc1ccc(S(=O)(=O)N2C[C@]3(O)C[C@@H]4C(=O)N(c5ccccc5)C(=O)[C@@H]4C[C@]3(OC(=O)NCC3CCCCC3)C2)cc1	1	/	-15	/	/
COC(=O)C(C#N)(CCC(=O)c1ccccc1)CCC(=O)c1ccccc1	-2	/	1	/	/
COc1ccccc1/C=C\C(=O)NCC(=O)N/N=C/c1cccc(OC)c1O	?	1%	-89*	15%	-3%
Nc1nc(=S)c2[nH]c(=S)[nH]c2[nH]1	-9	/	-1	/	-8%
O=C(O)CC(C(=O)O)C(=Cc1ccccc1)c1ccccc1 (stereo not given)	-5	/	3	/	/
COc1ccc(C2Nc3ccccc3C(=O)N2Cc2ccccc2)cc1COc1ccc(Cl)cc1Cl (stereo not given)	/	-1%	/	/	/
COc1cccc(/C=N/Nc2ccnc(=O)[nH]2)c1O	-76*	0%	-92*	?	-11%
C(=N\Nc1nn[nH]n1)/c1ccccc1	6	-2%	3	2%	8%
COC(=O)CCCC[C@@H]1O[C@H](CCc2ccccc2)CC2=C1C(=O)OC(C)(C)O2	3	/	20	/	/
Cc1nc(-c2ccccc2)sc1C(=O)NS(=O)(=O)c1ccc(CN2CCN(c3ccccc3)CC2)cc1	?	/	-25	/	/
CCN(CC)CCCn1c(C)cc2c(c1=O)C(c1ccccc1)C(C#N)=C(N)O2 (stereo not given)	-14	11µM*	-5	-4%	-2%
COc1ccc2nc(N(CCN(C)C)C(=O)/C=C/c3cccs3)sc2c1	-6	9%	6	-1%	10µM*
CC(=O)c1cn(CCOc2ccccc2C)c2ccccc12	-2	8%	8	-5%	5.6µM*
COc1ccc2[nH]c3c(c2c1)CCNC3C1CC=C(C)CC1 (stereo not given)	-16	-8%	-8	-5%	2.8µM*
O=C(Nc1nc(-c2ccncc2)cs1)C1c2ccccc2Oc2ccccc21	-8	11µM*	24	6%	7%
O=C(Nc1ccccc1O)c1ccccc1O	-3	11%	0	3%	-13%
COc1ccc(CCN2C(=O)CSCC2(C)C(=O)Nc2ccc3c(c2)OCCO3)cc1OC (stereo not given)	-3	/	0	/	/
Cc1sc(C2C(C#N)=C(N)N(c3ccc(Cl)cc3)C3=C2C(=O)CCC3)cc1CN1CCOCC1 (stereo not given)	/	-2%	/	/	/
N#C/C(=C\c1ccc(O)c(O)c1)C(=O)c1ccc(O)c(O)c1	-28	0%	-6	?	4µM*
SMILES	Six1-Eya2 blk	Mito fusion yeast	CtBP-E1A blk	MBNL1-CUG inh	uPA generation
CN1C2CC(OC(=O)[C@H](CO)c3ccccc3)CC1C1OC12 (stereo not given in full)	/	-16%	/	/	/
O=C(Nc1cccc(S(=O)(=O)Nc2ccc(Cl)cc2)c1)c1ccc(Cl)nc1	-3	-1%	-6	6%	5µM*
CN1C(=O)N(CC(=O)c2ccc3c(c2)OCO3)C(=O)C12CCCCC2	8	/	4	/	/
CCC(C(=O)Nc1ccc(C(=O)Nc2ccccc2C(=O)O)cc1)c1ccccc1 (stereo not given)	?	1%	-81*	-7%	1%
CC1(C(=O)Nc2cccc3ncccc23)CCN1C(=O)Cc1ccc(-c2ccccc2)cc1 (stereo not given)	-5	/	-13	/	/
CCOc1cccc(/C=N/NC(=S)Nc2ccccc2[N+](=O)[O-])c1O	?	-1%	/	12%	6.3µM*
Cn1c2ccccc2c2nnc(SCC(=O)Nc3cccc(C(=O)O)c3)nc21	-67*	6%	?	?	-7%
CCCCCc1cc(=O)oc2c(C(CCN3CCN(c4ccccc4)CC3)c3ccc(N(C)C)cc3)c(OC)cc(OC)c12 (stereo not given)	-66*	-54%	-28	-4%	-8%
COc1cccc(/C=N/NC(=O)Cn2ccnc2C)c1	-1	-1%	5	-2%	3%
COC(=O)c1c(Cl)c2n3ccccc3c(C)c(-c3ccccc3)c-2c1C(=O)OC	-68*	17%	?	?	-4%
O=C(Oc1cccc2cccnc12)c1ccco1	?	-5%	?	1%	-2%
O=C(O)CCCCCNS(=O)(=O)c1cccc2c1C(=O)c1ccccc1C2=O	-76*	-5%	0	?	-5%
COc1ccc(CNc2nc(=S)[nH]c3cc(OC)c(OC)cc23)cc1	-82*	-8%	/	?	5%
Cc1ccc(C)c2sc(N3CCN(C(=O)c4ccc([N+](=O)[O-])o4)CC3)nc12	-5	20µM*	0	/	-4%
Oc1c(CN2CCN(c3ccccc3)CC2)cc(Br)c2cccnc12	-19	10%	-26	0%	?
CC(C)Oc1ccc(C(=O)NC2(C(F)(F)F)NC(=O)N(CCCc3ccccc3)C2=O)cc1 (stereo not given)	-3	20µM*	-1	-15%	2%
O=C(O)CCCN1C(=O)/C(=C\c2ccco2)SC1=S	?	3%	-5	?	-8%
Cc1ccc(S(=O)(=O)N2C[C@H]3C(=O)C[C@@H]4C(=O)N(c5ccccc5)C(=O)[C@@H]4[C@@H]3C[C@H]2c2cccc(Cl)c2)cc1	-5	/	1	/	/
COc1ccc(NC(=O)c2ccco2)cc1NC(=O)c1cc(Br)ccc1Cl	/	-7%	/	/	/
COc1ccc(O)c(/C=N/NC(=S)Nc2cccc(S(=O)(=O)N(C)C)c2)c1	-90*	4%	-3	/	-11%
O=C(NCCc1ccc(Cl)cc1)c1cccc(S(=O)(=O)N2CCCC2)c1	-17	/	-3	/	/
CC(=O)C1=C(O)C(=O)N(Cc2cccnc2)C1c1ccc(C(C)C)cc1 (stereo not given)	5	4.5µM*	/	4%	9%
O=C(/C=C/c1ccccc1)Oc1ccc(C(=S)N2CCOCC2)cc1	?	-2%	/	5%	-1%
CCOc1cccc(-c2nn3c(-c4cc(C)[nH]n4)nnc3s2)c1	?	0%	-71*	1%	-5%
C=CCNC(=S)N/N=C(\C)c1ccccn1	-89*	1%	-97*	22%	-1%
Cc1cccc(C)c1N1C(=O)c2ccccc2NC(=O)C1C(=O)Nc1ccc(N2CCOCC2)cc1 (stereo not given)	-4	/	-4	/	/

Compound activity: PubChem BioAssay, National Center for Advancing Translational Sciences (NCATS)
